Shown is part of a subset that was picked to be rich in hits.
TDP1 cell CPT: growth inhibition of DT40 Tdp1-/-;hTDP1 cells with camptothecin (screen for TDP1 inhibitors) | chicken DT40 Tdp1-/-;hTDP1 cells + 20 nM CPT, ATP luminescence, 48 h | Potency, µM (titrated, usually from 46.2 µM), for the others: top-dose activity change, negative = growth inhibition, most hits filed as inhibitors | actives 12% (n = 420,000) | AID 686979; further: potency means the concentration at half of the fitted maximal effect; nearly all actives have a fitted effect of over 55% in size
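Chicken DT40 Tdp1-/- cells stably complemented with human TDP1 were seeded at 400 cells/well in medium containing 20 nM camptothecin, exposed to pin-transferred compounds, and grown at 37 °C for at least 48 hr. Viability was read as ATP luminescence.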
HT1080NT lethal: kills 2HG-producing HT-1080-NT fibrosarcoma cells. actives 1.6% (n = 360,000). Potency, µM (series often up to 46.1 µM), for inactives: top-dose activity, negative = less viability, hits mostly cytotoxic. HT-1080-NT fibrosarcoma viability, CellTiter-Glo ATP luminescence, 48 h;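 further: NT is the 2HG producing partner of a matched IDH1 knockdown line; potency means the concentration at half of the fitted maximal effect; 0% = DMSO-treated cells and -100% = media-only wells without cells; nearly all actives have a fitted effect of over 55% in size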
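A 48-hour cytotoxicity screen used HT-1080-NT cells plated 2 hours before compound delivery. ATP-based CellTiter-Glo luminescence measured viability, normalized to DMSO and no-cell controls.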
ALOX12 inh: ALOX12 (human) lipoxygenase inhibition; purified 12hLO, xylenol orange hydroperoxide absorbance; Potency, µM (highest dose often 108 µM), for inactives: at the top dose activity change, negative = inhibition, usual class: inhibitors; actives 1.1% (n = 580,000); further: potency means the concentration at half of the fitted maximal effect
Target sequence (P18054 whole entry, looked up): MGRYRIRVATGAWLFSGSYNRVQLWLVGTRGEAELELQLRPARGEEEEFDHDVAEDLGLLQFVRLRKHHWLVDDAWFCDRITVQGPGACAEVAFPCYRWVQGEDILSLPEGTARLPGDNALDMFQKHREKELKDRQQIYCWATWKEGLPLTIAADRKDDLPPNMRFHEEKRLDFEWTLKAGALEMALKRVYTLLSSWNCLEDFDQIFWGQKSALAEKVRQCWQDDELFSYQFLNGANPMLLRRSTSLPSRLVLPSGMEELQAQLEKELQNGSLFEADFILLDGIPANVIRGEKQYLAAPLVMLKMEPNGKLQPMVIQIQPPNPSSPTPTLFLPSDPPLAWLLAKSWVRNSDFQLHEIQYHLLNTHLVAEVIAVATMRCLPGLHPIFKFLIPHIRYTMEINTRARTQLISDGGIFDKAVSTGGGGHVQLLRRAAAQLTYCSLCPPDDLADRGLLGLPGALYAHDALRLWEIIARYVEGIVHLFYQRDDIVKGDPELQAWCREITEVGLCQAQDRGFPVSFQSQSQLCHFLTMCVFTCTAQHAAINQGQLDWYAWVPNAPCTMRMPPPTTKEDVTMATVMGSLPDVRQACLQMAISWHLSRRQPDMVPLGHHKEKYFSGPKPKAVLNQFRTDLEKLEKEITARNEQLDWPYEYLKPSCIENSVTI
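Hydroperoxide product was detected by ferrous iron/xylenol orange as the 573 to 405 nm absorbance ratio. Arachidonic acid at 40 uM (final) was turned over for 30 min at room temperature by 150 nM human 12hLO, pH 7.0 Hepes buffer, after 15 min compound preincubation.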
IL1B secr inh: inhibitors of inflammasome signaling (IL-1 beta secretion); THP-1 LPS/ATP IL-1B secretion, AlphaLISA, 16 h; hits give low values; activity change, % at 57.5 µM; actives 4.7% (n = 360,000); in the data active means activity change below about -50%; inconclusive means mostly about -30% to -49%
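Secreted IL-1B measured by AlphaLISA bead assay after 16 h compound exposure of THP-1 cells; compounds (final up to 57.5 uM) added 1 h before LPS (250 ng/mL) and ATP (1.25 mM) stimulation; lower signal means less secretion.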
HT1080 IDH1KD tx: toxicity to HT-1080 IDH1 knockdown cells (counter line) | HT-1080 IDH1 knockdown viability, ATP luminescence, 48 h | Potency, µM (series often up to 46.1 µM), without a hit: top-dose activity, negative = toxicity, actives largely listed as cytotoxic | actives 2% (n = 360,000) | AID 686971;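 further: potency means the concentration at half of the fitted maximal effect; 0% = DMSO wells and -100% = cell-free medium wells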
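Assay cells: HT-1080 with IDH1 knockdown, 750 per well, RPMI/5% FBS. Exposure: 48 h at 37 °C following 2 h pre-incubation. Read: CellTiter-Glo luminescence; fitted concentration-response, curve class assigned.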
TDP1 cell noCPT: qHTS for Inhibitors of human tyrosyl-DNA phosphodiesterase 1 (TDP1): qHTS in cells in absence of CPT | DT40 Tdp1-/- hTDP1 cells, no CPT, ATP luminescence, 48 h | Potency, µM (titrated, usually from 46.2 µM), inactives show top-dose activity change, negative = growth inhibition, actives largely listed as inhibitors | actives 15% (n = 420,000) | AID 686978, 2013; further: potency means the concentration at half of the fitted maximal effect; nearly all actives have a fitted effect of over 55% in size
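Stably hTDP1-transfected Tdp1-null chicken DT40 cells were treated with library compounds minus camptothecin and grown for at least 48 hr at 37 °C, after which cellular ATP was quantified by luminescence.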
Starred values were filed as active, the others as inactive; i = inactive; ? = inconclusive; nt = no result given; [ ] = remark or other dose. Unless noted, the call rests on the fitted dose curve; in most records, active means well fitted curve in the direction sought with a large enough effect; inconclusive means small, poorly fitted or top-dose-only effect, or another doubt; inactive means no such curve, though single readings can be large; an effect the other way counts as inactive or inconclusive. Unless noted, on the % scale 0 is the no-effect control and ±100 the full control effect.

SMILES	TDP1 cell CPT	HT1080NT lethal	ALOX12 inh	IL1B secr inh	HT1080 IDH1KD tx	TDP1 cell noCPT
COc1ccc([C@H]2CC(=O)C=C(c3ccc(F)cc3OCc3ccccc3)C2)cc1	?	0%	-31%	-15	2%	?
Nc1ccc(N2CCCCC2)c2nonc12	26µM*	?	?	9	-12%	16µM*
CC1=C(C(=O)N2CCOCC2)CC(CC(=O)NCCN2CCOCC2)C(=O)N1Cc1ccc(C(C)(C)C)cc1 (centres undefined)	4%	12%	?	1	2%	-16%
CCOc1ccc(C(=O)CCN2CCCCC2)cc1	21µM*	?	306%	-6	-22%	?
CC1CCCN(C(=O)CSc2nnc3n(C4CCCC4)c(=O)c4ccccc4n23)C1 (centres undefined)	23µM*	2%	0%	-2	6%	16µM*
Cc1ccc(SCC(=O)Nc2ccc(N3CCN(C)CC3)c(F)c2)cc1	?	-2%	-9%	11	-14%	21µM*
CC(NC(=O)C1CCN(C(=O)Nc2ccccc2)CC1)c1ccccc1 (centres undefined)	-3%	-5%	-11%	-3	0%	-3%
Cc1ccc2c(c1)c(=O)c1ccccc1n2CCCC(=O)Nc1ccc(C)c(F)c1	?	nt	-24%	nt	nt	?
COc1ccc(-c2nc(C#N)c(NCc3ccccc3)o2)cc1	nt	nt	11%	nt	nt	nt
Cn1c(SC2=CS(=O)(=O)c3ccccc32)nc2ccccc21	2.3µM*	18µM*	-6%	-119*	?	2.9µM*
O=C(c1ccccc1F)N1CCN(c2ccc([N+](=O)[O-])c(N3CCOCC3)c2)CC1	-27%	11%	-20%	-20	-4%	-17%
Cc1ccc(C)c(-c2cc(C(=O)NN3CCOCC3)c3ccccc3n2)c1	-7%	-3%	-7%	15	-10%	?
O=C(NC(=S)NNC(=O)c1ccco1)c1ccccc1	?	-25%	?	102	?	16µM*
COC1=CC(=O)c2nc(Cl)ccc2C1=O	0.58µM*	3.7µM*	?	-111*	2.9µM*	1µM*
CCc1ccccc1N(C(C)=O)c1nc(CCl)cs1	15µM*	4%	-8%	-15	13%	23µM*
COc1ccccc1N1CCN(Cc2ccc(C(=O)O)cc2)CC1	-3%	1%	12%	36	2%	-4%
COc1ccc(-c2cc(C)no2)cc1S(=O)(=O)NCc1cccs1	15µM*	nt	?	nt	nt	15µM*
OCC1(Cc2cccc(C(F)(F)F)c2)CCN(Cc2cc(F)cc(F)c2)CC1	?	18µM*	-20%	-77*	?	?
Cc1ccc(NS(=O)(=O)c2ccc(C(=O)N3CC(C)CC(C)C3)cc2)cc1 (centres undefined)	21µM*	0%	-25%	21	-28%	16µM*
CC1=CC(C)(C)N(S(=O)(=O)c2ccc(C)cc2)c2ccc(C)cc21	5.8µM*	3.2µM*	5%	-4	6.3µM*	18µM*
CC(=O)c1cccc(NC(=O)c2cccc3c(-c4cccnc4)coc23)c1	12µM*	-21%	0%	0	-22%	9.2µM*
O=C(O)C(=Cc1ccnc2ccccc12)C(=O)O	-15%	0%	?	-11	0%	-13%
C(#CC1CCCCC1)c1ccc2c(c1)COc1c3ccccc3nn1-2	-15%	12%	-11%	75	-2%	-9%
O=C(Nc1ccc(N2CCOCC2)cc1)c1cn2ccccc2n1	13µM*	-25%	3%	-14	?	10µM*
COc1ccc(C)cc1NC(=O)C1CCCN(S(=O)(=O)c2ccc3[nH]c(=O)ccc3c2)C1 (centres undefined)	?	1%	-5%	27	-6%	?
SMILES	TDP1 cell CPT	HT1080NT lethal	ALOX12 inh	IL1B secr inh	HT1080 IDH1KD tx	TDP1 cell noCPT
CCOC(=O)c1c(NC(=O)c2ccn(CC)n2)sc2c1CCCC2	?	?	-3%	-20	?	23µM*
Nc1nc(CN2CCN(C(=O)c3ccc(F)cc3)CC2)nc2ccccc12	nt	nt	91%	nt	nt	nt
O=C(N/N=C/c1cn(-c2ccccc2)nc1-c1cccs1)c1ccccc1F	16µM*	-26%	nt	-12	?	-120%
S=C(NCCC(c1ccccc1)c1ccccc1)Nc1ccccc1Cl	?	-11%	?	3	0%	?
S=C(NCc1ccco1)Nc1cc(-c2ccccc2)[nH]n1	12%	-11%	5µM*	nt	-24%	?
Cc1cc(CNC(=O)c2ccc3c(c2)OCO3)c2ccccc2n1	7.3µM*	?	?	104	?	4.6µM*
CC(C)c1ccc2oc(=O)cc(CN3CCC(C(N)=O)CC3)c2c1	nt	nt	2%	nt	nt	nt
COc1cccc2c(=O)n(CC(=O)Nc3ccccc3)ccc12	4%	0%	?	6	-1%	-20%
CCCc1c(C)nc2ccc(OC)cc2c1SCCC(=O)O	?	-2%	-25%	31	-14%	8.2µM*
CC(C)N(C)Cc1ccc(-c2nc(-c3ccncc3)cc(=O)[nH]2)cc1	nt	nt	-18%	nt	nt	nt
COc1ccc(OC)c(NC(=O)c2nc3nc(C)cc(C(F)F)n3n2)c1	nt	nt	34%	nt	nt	nt
COc1cccc(N2CCN(C(=O)CNC(=O)c3sc4ccccc4c3Cl)CC2)c1	?	-12%	0%	-8	-1%	?
CCOCCOC(=O)c1[nH]c2c(c1C)C(=O)CC(c1cc(OC)c(OC)c(OC)c1)C2 (centres undefined)	10µM*	-16%	0%	1	-22%	9.2µM*
COC(=O)CSc1nnc(CNC(=O)c2ccco2)n1-c1ccc(F)cc1	-3%	14%	-4%	14	9%	-5%
O=C(CCNc1nc(Cl)nc2nc[nH]c12)NCCc1c[nH]c2ccccc12	nt	nt	6%	nt	nt	nt
CCOC(=O)C1=C(c2ccccc2)NC(=O)NC1c1ccc(O)c(Cl)c1 (centres undefined)	?	12µM*	-16%	nt	13µM*	?
O=S(=O)(Nc1nc2ccccc2nc1Nc1ccc(F)cc1)c1ccccc1	nt	nt	2%	nt	nt	nt
CC(C)(O)CCC(O)[C@](C)(O)C1CC[C@@]2(O)C3=C/C(=N\O)[C@@H]4C[C@@H](O)[C@@H](O)C[C@]4(C)C3CC[C@]12C (some centres undefined)	nt	nt	22%	nt	nt	nt
O=S(=O)(Nc1ccccc1N1CCOCC1)c1ccccc1C(F)(F)F	?	4%	-11%	40	0%	18µM*
CCOC(=O)C1(Cc2ccccc2C)CCCN(C(=O)COC)C1 (centres undefined)	?	-3%	6%	0	-6%	-25%

Source: PubChem (National Center for Advancing Translational Sciences (NCATS))
